This is a sample that favours compounds with a hit; in the whole collection about 1.6% have one here.
KCNQ2 pot = potentiators of rat KCNQ2 potassium channel. Potassium voltage-gated channel subfamily KQT member 2 (Rattus norvegicus), O88943. actives 0.54% (n = 310,000). CHO-K1 KCNQ2, FluxOR thallium flux fluorescence; stronger effect = higher value. B-score at 10 µM;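 active = fluorescence ratio B-score at least 3 SD of library B-scores, with initial fluorescence B-score within 3 of them, cut at about 5.3 in these data; same plate scores as AID 2156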;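 note: B-score of peak minus minimum over baseline fluorescence ratio after K+ and Tl+ stimulus; positive B-score means potentiation of KCNQ2 with more thallium influx and brighter signal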
Target sequence (O88943 whole entry, looked up): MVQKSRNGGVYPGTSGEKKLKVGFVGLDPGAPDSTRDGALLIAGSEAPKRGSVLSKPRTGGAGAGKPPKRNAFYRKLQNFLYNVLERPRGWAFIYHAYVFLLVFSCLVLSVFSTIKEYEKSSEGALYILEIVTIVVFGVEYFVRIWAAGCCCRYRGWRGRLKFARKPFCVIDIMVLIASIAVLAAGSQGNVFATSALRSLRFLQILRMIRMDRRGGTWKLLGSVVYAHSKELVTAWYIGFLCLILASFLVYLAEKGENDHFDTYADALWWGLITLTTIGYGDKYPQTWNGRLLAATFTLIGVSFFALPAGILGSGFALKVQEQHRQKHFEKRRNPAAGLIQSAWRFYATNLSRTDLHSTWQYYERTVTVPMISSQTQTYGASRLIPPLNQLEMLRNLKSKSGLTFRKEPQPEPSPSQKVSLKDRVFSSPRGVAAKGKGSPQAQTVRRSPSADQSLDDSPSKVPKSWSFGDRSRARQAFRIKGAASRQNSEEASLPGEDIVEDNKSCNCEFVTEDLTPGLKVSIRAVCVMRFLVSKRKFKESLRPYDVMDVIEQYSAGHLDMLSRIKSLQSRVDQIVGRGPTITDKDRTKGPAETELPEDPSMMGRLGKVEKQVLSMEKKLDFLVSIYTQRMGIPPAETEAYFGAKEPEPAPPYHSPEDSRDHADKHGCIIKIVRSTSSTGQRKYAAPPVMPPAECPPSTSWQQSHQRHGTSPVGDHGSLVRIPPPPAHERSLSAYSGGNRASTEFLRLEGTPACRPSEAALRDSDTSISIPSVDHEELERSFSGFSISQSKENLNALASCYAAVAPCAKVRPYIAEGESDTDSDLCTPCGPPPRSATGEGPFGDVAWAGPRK
KCNQ2 inh = rat KCNQ2 potassium channel inhibitors, primary screen, cell-based, CHO-K1, FluxOR thallium flux, B-score; actives 1.1% (n = 310,000); Potassium voltage-gated channel subfamily KQT member 2 (Rattus norvegicus), O88943; B-score at 10 µM; 20 min; stronger effect = lower value;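 active = fluorescence ratio B-score at most minus 3 library SDs, with starting brightness B-score within 2 library SDs, cut at about -5.5 in these data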
Kir21 confirm = mouse Kir2.1 channel blockers, retest, confirmation, cell-based, FluxOR thallium flux, duplicate; shares compounds with KCNQ2 pot; Kir2.1-expressing cells, FluxOR thallium flux fluorescence; stronger effect = lower value; Tl flux remaining, % of negative control (stronger effect = lower value), % at 10 µM; actives 41% (n = 2,300); AID 2032, 2009;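 active = Primary-screen hit whose thallium flux fell at least 3 control SD below untreated wells in both duplicates, with normal baseline fluorescence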
HEK293 ctr = alters thallium flux in parental HEK293 cells, Kir2.1 counter-screen. FluxOR signal as % of negative control (100 = no effect), % at 10 µM. AID 2105. FluxOR thallium flux fluorescence; 0% = unstimulated blank wells. shares compounds with KCNQ2 pot. actives 19% (n = 2,300);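 active = dye signal at least 3 control SD above or below untreated wells in both duplicates, raw fluorescence within 3, either direction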;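 note: percent is based on the flux ratio of peak minus minimum fluorescence over baseline F0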
CHO-K1 ctr = nonspecific thallium flux increase in parental CHO-K1, confirmation, counter-screen for KCNQ2 potentiator project, cell-based, FluxOR thallium flux, duplicate; activity increase over 3SD of controls, % at 10 µM; shares compounds with KCNQ2 pot; parental CHO-K1 cells, FluxOR thallium flux fluorescence; zero = vehicle mean+3SD, 100% = vehicle-minus-blank window; actives 43% (n = 1,200);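 active = signal rise of at least 3 SD above the untreated control mean, in both duplicate wells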;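 note: counter screen of KCNQ2 potentiator hits so any rise reflects channel-independent effects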
KCNQ1 sel pot = human KCNQ1 channel potentiation off-target, confirmation, selectivity assay for KCNQ2 potentiator project, cell-based, CHO, FluxOR thallium flux | CHO KCNQ1 stable, FluxOR thallium flux fluorescence; beyond 3SD, as % of vehicle-control signal | shares compounds with KCNQ2 pot | actives 28% (n = 1,200) | activation over 3SD threshold, % at 10 µM;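 active = fluorescence ratio rise of at least 3 SD of vehicle wells above their mean, in both replicate wells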
KCNQ2 pot confirm = rat KCNQ2 channel potentiators, confirmation, cell-based, CHO, FluxOR thallium flux, duplicate | shares compounds with KCNQ2 pot | CHO-KCNQ2 cells, FluxOR thallium flux fluorescence | potentiation, less the hit threshold, % at 10 µM | actives 68% (n = 1,200) | AID 2287, 2010;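 active = fluorescence ratio rising 3 SD or more over the vehicle control mean in both replicates, plus primary screen hit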;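 note: peak minus minimum thallium fluorescence divided by baseline after K/Tl stimulus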
Kir2-1 sel = mouse Kir2.1 channel activation off-target, confirmation, selectivity assay for KCNQ2 potentiator project, cell-based, HEK293, FluxOR thallium flux; shares compounds with KCNQ2 pot; HEK293 Kir2.1, FluxOR thallium flux fluorescence; activity over 3SD threshold, % at 10 µM; actives 2% (n = 1,200);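 active = fluorescence ratio rise of at least 3 SD above the vehicle-control mean, seen in both replicates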
KCNQ2 W236L MoA = potentiators of retigabine-insensitive KCNQ2 W236L, mechanism study for KCNQ2 potentiator project, cell-based, rat KCNQ2 W236L, CHO, automated patch clamp | shares compounds with KCNQ2 pot | automated patch clamp current | current increase over 3SD of negative controls (%), stronger effect = higher value, % at 25 µM | actives 10% (n = 940) | AID 2558, 2010;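 active = current increase at least 3 SD of the untreated controls above them in both duplicate recordings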
Hits are given with their value.

Cc1ccc(C)c(S(=O)(=O)N2CCN(C(=O)CSc3ccccc3)CC2)c1 was read as KCNQ2 pot inactive and KCNQ2 inh inactive.
`COc1ccc(CCN2CCCC(CN(C)Cc3cccc(OC)c3)C2)cc1` (stereo not drawn) gave KCNQ2 pot inactive, KCNQ2 inh inactive, Kir21 confirm 33% and HEK293 ctr inactive.
CCCC(=O)c1c[nH]c(C(=O)N2CCOCC2)c1 was read as KCNQ2 pot inactive and KCNQ2 inh inactive.
COc1ccccc1C(CCNCc1ccccc1)c1ccc(OC(C)C)cc1 (stereo not drawn) was read as KCNQ2 inh inactive, Kir21 confirm 58% and HEK293 ctr inactive.
Screening O=C(Nc1ccncc1)c1cccc(S(=O)(=O)N2CCCC2)c1 returned KCNQ2 pot inactive and KCNQ2 inh inactive.
Screening Cc1cccc(/C=N/n2c(COc3ccccc3)n[nH]c2=S)c1 returned KCNQ2 pot 6, KCNQ2 inh inactive, Kir21 confirm inactive, HEK293 ctr 158%, CHO-K1 ctr inactive, KCNQ1 sel pot inactive, KCNQ2 pot confirm 0.0, Kir2-1 sel inactive and KCNQ2 W236L MoA inactive.
For O=C(C1=C[C@H](c2ccc(C(F)(F)F)cc2)C[C@H](OCCCCO)O1)N1CCN(Cc2ccc3c(c2)OCO3)CC1 the results were KCNQ2 inh inactive.
COc1cccc(N2CCc3c(C)nc4ccc(Cl)cc4c32)c1 was read as KCNQ2 inh inactive, Kir21 confirm 20% and HEK293 ctr inactive.
COc1ccc(-c2noc(N3CCCC(C(=O)Nc4ccc(F)cc4F)C3)n2)cc1 (stereo not drawn) was read as KCNQ2 inh inactive.
`O=C(NCc1ccc(Cl)cc1Cl)C1CC(=O)N(Cc2ccccc2)C1` (stereo not drawn) gave KCNQ2 pot inactive and KCNQ2 inh inactive.
CC(C)c1ccc(NC(=O)C2CC3CCC2C3)cc1 (stereo not drawn) was read as KCNQ2 pot 25.9, KCNQ2 inh inactive, Kir21 confirm inactive, HEK293 ctr inactive, CHO-K1 ctr 29.6, KCNQ1 sel pot inactive, KCNQ2 pot confirm 66.5, Kir2-1 sel inactive and KCNQ2 W236L MoA inactive.
O=C(N/C(=C\c1ccc(F)cc1)C(=O)N1CCOCC1)c1ccccc1 was read as KCNQ2 inh inactive.
`CCOc1ccc(NS(=O)(=O)c2ccc(OC)c(C)c2)cc1` gave KCNQ2 pot inactive, KCNQ2 inh inactive, Kir21 confirm inactive and HEK293 ctr inactive.
CCCC1=NN2C(=N)/C(=C\c3cc(C)n(Cc4ccccc4)c3C)C(=O)N=C2S1 was read as KCNQ2 pot 12, KCNQ2 inh inactive, Kir21 confirm inactive, HEK293 ctr inactive, CHO-K1 ctr 21, KCNQ1 sel pot inactive, KCNQ2 pot confirm inactive, Kir2-1 sel inactive and KCNQ2 W236L MoA inactive.
`COc1ccc(OCC(=O)NNC(=O)C(=O)Nc2cc(OC)ccc2OC)cc1` gave KCNQ2 pot 11, KCNQ2 inh inactive, Kir21 confirm inactive, HEK293 ctr 264%, CHO-K1 ctr 42, KCNQ1 sel pot inactive, KCNQ2 pot confirm 8.0, Kir2-1 sel inactive and KCNQ2 W236L MoA inactive.
For CSCC[C@H](NC(=O)OC(C)(C)C)C(=O)N1CCC(C(=O)N[C@@H](C)C(=O)NCc2ccc(F)cc2)CC1 the results were KCNQ2 pot inactive and KCNQ2 inh inactive.
For O=[N+]([O-])c1cccc(S(=O)(=O)Nc2nc3ccccc3nc2Nc2cccc(S(=O)(=O)N3CCCCC3)c2)c1 the results were KCNQ2 pot 8.2, KCNQ2 inh inactive, Kir21 confirm inactive, HEK293 ctr inactive, CHO-K1 ctr inactive, KCNQ1 sel pot 17, KCNQ2 pot confirm inactive and Kir2-1 sel inactive.
For COc1cc(/C=C/c2ccc3cccc(OC)c3n2)c(O)c([N+](=O)[O-])c1 the results were KCNQ2 pot inactive and KCNQ2 inh inactive.
`CCN(CC)S(=O)(=O)c1ccc(OC)c(NC(=O)CSc2cc(Cl)ccc2Cl)c1` gave KCNQ2 inh inactive.
Screening O=C(Nc1ccccc1Cc1ccccc1)c1oc2ccccc2c1COc1ccccc1 returned KCNQ2 inh inactive.
`O=C(Nc1ccccc1)n1cc(-c2ccccn2)c(N2CCOCC2)n1` gave KCNQ2 pot inactive and KCNQ2 inh inactive.
For Cn1nnc2c[n+](CC(=O)c3ccc4ccccc4c3)cc(Br)c21 the results were KCNQ2 inh inactive.
`O=C(NN1CC(C(=O)OCc2ccc(Cl)cc2Cl)CC1=O)c1ccccc1` (stereo not drawn) gave KCNQ2 pot 19, KCNQ2 inh inactive, Kir21 confirm inactive, HEK293 ctr inactive, CHO-K1 ctr inactive, KCNQ1 sel pot 68, KCNQ2 pot confirm 74, Kir2-1 sel inactive and KCNQ2 W236L MoA inactive.
For CCOC(=O)N1c2ccccc2Sc2ccccc21 the results were KCNQ2 inh inactive.
`CCC(C)Sc1ccc(-c2nc3ccc(C)cn3c2NCc2ccccc2)cc1OC` (stereo not drawn) gave KCNQ2 inh inactive.
COc1ccc(C(=O)NCCOc2ccccc2Cl)c(OC)c1OC was read as KCNQ2 pot inactive and KCNQ2 inh inactive.
COC(=O)C1C(O)=C(C=NCc2ccccc2)C(=O)CC1(C)C (stereo not drawn) was read as KCNQ2 inh inactive.
C/C(=N\NC(=O)c1cc2ccccc2cc1O)c1cccs1 was read as KCNQ2 pot 7.7, KCNQ2 inh inactive, Kir21 confirm inactive, HEK293 ctr inactive, CHO-K1 ctr 102, KCNQ1 sel pot inactive, KCNQ2 pot confirm inactive and Kir2-1 sel inactive.

Compound activity from PubChem BioAssay.
